High-throughput results deposited in PubChem by National Center for Advancing Translational Sciences (NCATS).
D2 PAM-1 – positive allosteric modulators of human D2 dopamine receptor; DiscoveRx D2 beta-arrestin cells, luminescence, 90 min; 100% = 57 uM dopamine signal; potentiation, % (no concentration beside the values); 360,000 compounds, 0.23% hits; AID 624464; in the data active = potentiation above about 50%; inconclusive = mostly about 30% to 49%
Target sequence (P14416 whole entry, looked up): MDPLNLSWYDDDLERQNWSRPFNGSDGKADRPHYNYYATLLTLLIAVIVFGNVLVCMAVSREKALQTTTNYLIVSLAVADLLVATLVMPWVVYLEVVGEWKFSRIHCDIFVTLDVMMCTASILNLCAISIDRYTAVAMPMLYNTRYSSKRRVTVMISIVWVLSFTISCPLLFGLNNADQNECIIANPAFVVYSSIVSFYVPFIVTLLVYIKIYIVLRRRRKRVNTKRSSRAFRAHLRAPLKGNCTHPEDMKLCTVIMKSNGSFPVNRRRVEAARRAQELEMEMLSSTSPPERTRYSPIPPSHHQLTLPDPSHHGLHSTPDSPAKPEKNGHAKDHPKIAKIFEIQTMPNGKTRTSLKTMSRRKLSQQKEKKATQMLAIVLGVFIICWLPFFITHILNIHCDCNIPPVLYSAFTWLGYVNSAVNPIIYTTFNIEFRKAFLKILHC
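PathHunter beta-arrestin assay in DiscoveRx D2 cells. Compounds were added with an EC20 of dopamine (50 nM final) for 90 min at 37 deg C. Luminescence was read 1 h after detection reagent, with 57 uM dopamine as the EC100 control.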
D2 PAM-2 – positive allosteric modulators of human D2 dopamine receptor. P14416. HEK293 T-REx D2, calcium flux, EC20 dopamine potentiation. potentiation, % at 10 µM. 340,000 compounds, 0.34% hits;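 active = potentiation over 3 SD above the plate norm, cut at about 30% in these data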
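Calcium flux readout, no-wash dye, 1 read/s. Inducible HEK293 Trex D2 line, overnight 30 C. Compound alone 180 s (agonist flags), then EC20 dopamine, another 180 s to score potentiation.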
D2 antagonist – D2 dopamine receptor (human) antagonism; HEK293 TREx D2 cells, calcium flux, dopamine EC80; inhibition, % at 10 µM; 340,000 compounds, 2% hits; AID 485344; in the data active = inhibition above about 30%; inactive = below that, where a call was filed
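Tetracycline-induced HEK293 T-REx cells expressing D2 force-coupled to calcium signalling were dye-loaded, exposed to compound for 180 s, then challenged with an EC80 of dopamine; calcium flux was followed kinetically for a further 180 s.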
D2 ag-1 – activates the human D2 dopamine receptor. P14416. DiscoveRx PathHunter D2 beta-arrestin, luminescence, 90 min; 100% = 57 uM dopamine signal. activation, % (concentration not given with the values). 360,000 compounds, 0.084% hits. AID 624465; in the data active = activation above about 40%; inconclusive = between about 15% and that limit
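Agonist mode: compounds alone added to overnight-plated D2 PathHunter cells for 90 min at 37 C, with 57 uM final dopamine (EC100) defining full response. Beta-arrestin recruitment detected by chemiluminescent reagent, read after 1 h at ambient temperature.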
D2 ag-2 – activates the human D2 dopamine receptor; P14416; HEK293 T-REx D2 cells, calcium flux agonist mode; activation, % at 2 µM; 340,000 compounds, 0.53% hits; AID 485358;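 active = activation over 3 SD above normal in the single-dose calcium agonist read, cut at about 30% in these data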
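In this primary screen, compounds producing a positive calcium signal within 180 s of addition to tetracycline-induced, force-coupled HEK293 Trex D2 cells are flagged; cells are dye-loaded with a no-wash calcium kit beforehand.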
D3 arrestin ag – activates human D3 dopamine receptor beta-arrestin recruitment; shares compounds with D2 ag-2; DiscoveRx D3 beta-arrestin cells, luminescence, 90 min; Potency, µM (top dose mostly 76.9 µM), hits mostly activators; 2,300 compounds, 4% hits; also: nearly all actives have a fitted effect of over 70% in size
D2 ag-3 – activates human D2 dopamine receptor in D3 counterscreen. Potency, µM (highest dose often 76.9 µM), hits mostly activators. 2,300 compounds, 5.9% hits. AID 720507. shares compounds with D2 ag-2. DiscoveRx PathHunter D2 beta-arrestin, luminescence, 90 min; response scale: percent relative to full dopamine signal; also: nearly all actives have a fitted effect of over 70% in size
Of the large screens only hits and unclear results are named; the others gave an inactive call (follow-up assays come after a bar, where shown). An excerpt weighted towards active compounds, which were near 2.4% of everything screened. Unless noted, calls follow the shape of the dose curve; as a rule, active = well fitted activation curve with a large enough effect; inconclusive = small, poorly fitted or top-dose-only effect; inactive = flat fitted curve, though single readings scatter.

COCCc1ccc(OC2(C)CCN(Cc3ccc(OC)c4ccccc34)C2)cc1 (centres undefined)	none (no result: D2 PAM-2, D2 antagonist, D2 ag-2)
CN1CCN(C(=O)C2=C[C@H](c3coc4ccccc4c3=O)C[C@H](OCCCCO)O2)CC1	none
COC(=O)[C@@H](NC(=O)Nc1ccc(S(N)(=O)=O)cc1)C(C)C	D2 ag-2 69 | D3 arrestin ag inactive | D2 ag-3 inactive
COc1ccc(NC(=S)N2CCN(c3ccccn3)CC2)cc1OC	D2 ag-2 49 | D3 arrestin ag inactive | D2 ag-3 inactive
COCCCNC(=O)CCCn1c(=O)c2ccccc2n(CC(=O)Nc2ccc(C)cc2Cl)c1=O	none (no result: D2 PAM-1, D2 antagonist, D2 ag-1)
COc1ccc(CC(=O)NCC2CCCN(Cc3cccc(C(F)(F)F)c3)C2)cc1 (centres undefined)	none
O=C(CCNS(=O)(=O)c1ccc2c(c1)CCN2C(=O)C1CC1)Nc1ccc(F)cc1F	none (no result: D2 PAM-1, D2 antagonist, D2 ag-1)
CCOC(=O)C1(CCOc2ccccc2)CCN(Cc2cnc(C)s2)CC1	none
Cc1ccc(S(=O)(=O)N2CC=C(c3c(C)n(CC(=O)N4CCCC4)c4ccccc34)CC2)cc1C	none (no result: D2 PAM-1, D2 antagonist, D2 ag-1)
O=C(c1cccs1)N1CCN(CCc2ccccc2)CC1	D2 antagonist 42, D2 ag-2 43 | D3 arrestin ag inactive | D2 ag-3 inactive
COc1ccc(C2OC(=O)CC2C(=O)NCc2ccc(F)cc2)cc1OC (centres undefined)	none | D3 arrestin ag inactive | D2 ag-3 inactive
O=C(CCN1CCN(CCO)CC1)Nc1ccccc1	none
CCOC(=O)C1CCCN(Cc2c(Cl)cccc2Cl)C1 (centres undefined)	none
Cc1nc2ncnn2c(C)c1CCC(=O)NCc1ccccc1Cl	none (no result: D2 PAM-1, D2 antagonist, D2 ag-1)
CCOc1cc(C)c(S(=O)(=O)NC2CC(C)(C)NC(C)(C)C2)cc1C	none
O=C(NCc1cccnc1)C(=O)NCC(c1ccco1)N1CCN(c2ccccc2)CC1 (centres undefined)	D2 ag-1 inconclusive, D2 ag-2 31.9 | D3 arrestin ag inconclusive | D2 ag-3 inconclusive
CN(C)c1ccc(CNC(=O)c2cnc3sc(N4CCOCC4)nn3c2=O)cc1	none (no result: D2 PAM-1, D2 antagonist, D2 ag-1, D2 ag-2)
Cc1cn2c(=O)cc(COC(=O)c3cccc(NC(=O)c4ccccc4C)c3)nc2s1	none (no result: D2 PAM-1, D2 PAM-2, D2 antagonist, D2 ag-1)
CCc1ccc(CN2CCN(C(=O)c3ccco3)CC2)cc1	D2 PAM-1 inconclusive, D2 antagonist 83, D2 ag-1 78, D2 ag-2 80 | D3 arrestin ag 5.6µM | D2 ag-3 14µM
Cn1c(CCN2CCN(c3ccccn3)CC2)nc2cc(NS(=O)(=O)c3ccc(Cl)cc3)ccc21	D2 antagonist 74 | D3 arrestin ag inactive | D2 ag-3 inconclusive
CC1CC1C(=O)Nc1ccc(S(=O)(=O)N2CCCCC2)cc1 (centres undefined)	none (no result: D2 PAM-2, D2 antagonist, D2 ag-2) | D3 arrestin ag inactive | D2 ag-3 inactive
COc1ccc(Nc2nc(N)nc(CN3CCN(c4ccc(F)cc4)CC3)n2)cc1	D2 ag-2 42.7 | D3 arrestin ag inactive | D2 ag-3 inactive
COc1cc(C(=O)Nc2ccc(S(=O)(=O)NC(C)(C)C)cc2)cc(OC)c1OC	none
CC(=O)CCc1ccc(OCC(O)CNCCOc2ccc(C)cc2)cc1 (centres undefined)	D2 antagonist 61, D2 ag-2 66 | D3 arrestin ag inconclusive | D2 ag-3 inconclusive
COc1ccc2cc(C(=O)C3CCCN(Cc4cnc(N5CCOCC5)s4)C3)ccc2c1 (centres undefined)	D2 ag-2 36 | D3 arrestin ag inactive | D2 ag-3 inactive
Cc1cc(C)c(S(=O)(=O)NC2CC(C)(C)NC(C)(C)C2)cc1C	D2 ag-2 30 | D3 arrestin ag inactive | D2 ag-3 inactive
Cc1cc(C)c2c(=O)n(CC(=O)NCCCN3CCN(c4ccccc4F)CC3)sc2n1	D2 antagonist 53, D2 ag-2 83 | D3 arrestin ag inactive | D2 ag-3 inactive
COc1cccc(NC(=O)C2CCN(c3nnc(C)c4c(C)n(-c5ccccc5)nc34)CC2)c1	none (no result: D2 PAM-1, D2 antagonist, D2 ag-1)
